Screening data deposited in PubChem BioAssay by National Center for Advancing Translational Sciences (NCATS).
This is a sample that favours compounds with a hit; in the whole collection about 0.88% have one here.
Epigenetic derep = derepresses silenced GFP reporter in murine cells. murine LDR cells, GFP reporter derepression, 30 h. Potency, µM (top dose mostly 53.9 µM), for inactives: at the top dose GFP activation, most hits filed as activators. 280,000 compounds, 0.2% hits. AID 1865; note: potency is the fitted concentration of half-maximal effect; % of control where 0% means no effect; nearly all actives have a fitted effect of over 60% in size
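Murine LDR cells carrying a silenced, genomically integrated CMV-driven GFP reporter were exposed to compound for 30 hours at 37 C. After PBS washes, GFP-positive cells (20–120 um objects) were counted by laser-scanning microplate cytometry.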
TRHR enhancer = allosterically enhances the human TRH receptor; TRHR cells, fluo-8 calcium fluorescence, EC20 TRH enhancement; enhancement, % at 2 µM; 360,000 compounds, 0.66% hits; AID 493056; in the data active = enhancement above about 30%; note: 0% is about no effect
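TRHR-expressing cells loaded with fluo-8 calcium dye were read kinetically (ex 480/em 530) during compound addition, then stimulated with an EC20 of TRH (10 nM final). Enhancement of the Gq-mediated intracellular calcium response was scored.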
TRHR ag = agonists of human TRH receptor; TRHR cells, calcium flux fluo-8, FDSS agonist mode; activation, % at 2 µM; P34981; 360,000 compounds, 0.18% hits; in the data active = activation above about 30%; note: 0% is about no effect
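Read-out: compound-evoked intracellular calcium rise in TRHR cells, fluo-8 dye, kinetic FDSS fluorescence at 1 s/cycle following a 10-cycle baseline. Cells cultured overnight before dye loading (30 min–1.5 h, RT).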
CBFb RUNX1 block = CBF-beta/RUNX1 interaction disruption. Q01196+Q13951. AlphaScreen CBFb-His/RUNX1-biotin binding, biochemical. Potency, µM (doses to about 59.8 µM), inactives show at the top dose activity, negative = inhibition, hits mostly inhibitors. 230,000 tested, under 10 active. AID 1477; note: % of control where 0% means no effect
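AlphaScreen proximity signal reports loss of binding between His-tagged CBF-beta and biotin-labelled RUNX1, each at 30 nM. Proteins are pre-associated for 20 minutes, compounds added for 15 minutes, then beads for 90 minutes, all at ambient temperature.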
MBNL1 CUG block = blocks human MBNL1 binding to CUG repeat RNA; TR-FRET MBNL1-His/biotin-(CUG)12 binding, 665/545 ratio; Potency, µM (top dose mostly 57.5 µM), for inactives: at the top dose activity change, negative = inhibition, usual class: inhibitors; 280,000 compounds, 0.036% hits; AID 2675; active = well fitted inhibition curve with a large enough effect in the signal ratio, with a control signal flat, not every such curve was filed as active; inconclusive = small, poorly fitted or top-dose-only effect, or effect the other way, or a change in a side signal; inactive = no such curve, though single readings can be large or run the other way; the % refers to the signal ratio; note: potency is the fitted concentration of half-maximal effect; % is set by controls: 0 for no effect and ±100 for the full control effect
Target sequence (Q9NR56 whole entry, looked up): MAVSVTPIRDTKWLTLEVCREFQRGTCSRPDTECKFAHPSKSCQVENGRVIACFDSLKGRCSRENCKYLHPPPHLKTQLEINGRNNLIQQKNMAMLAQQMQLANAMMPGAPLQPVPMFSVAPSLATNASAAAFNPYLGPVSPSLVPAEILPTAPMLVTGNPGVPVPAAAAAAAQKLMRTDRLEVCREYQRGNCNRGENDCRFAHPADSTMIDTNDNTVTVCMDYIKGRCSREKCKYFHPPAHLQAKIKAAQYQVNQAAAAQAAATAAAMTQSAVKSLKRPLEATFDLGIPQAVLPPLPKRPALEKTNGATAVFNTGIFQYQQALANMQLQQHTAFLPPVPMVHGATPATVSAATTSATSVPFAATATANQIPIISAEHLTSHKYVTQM
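TR-FRET between His-tagged MBNL1 and biotin-(CUG)12 RNA, detected with Tb anti-His antibody (0.055 ng/ul) and streptavidin-XL665 (5 nM), 60 min at room temperature. Compounds titrated 92 nM to 58 uM; 665/545 nm ratio normalized to buffer and complex controls.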
IL-2 act = activators of IL-2. activation, % (series mostly up to about 46 µM). IL-2 activation reporter assay, cell-based qHTS; stimulated with anti-CD3/CD4/CD28 beads; in transgenic mouse T cells. AID 652025. 360,000 compounds, 0.065% hits; in the data active = activation above about 50%; inconclusive = mostly about 30% to 49%; note: 0% is about no effect
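Screening format: compound pinned onto unstimulated transgenic mouse T cells, 60 min incubation, then anti-CD3/anti-CD4/anti-CD28 bead stimulation for 18 hours at 37 degrees C, followed by EGFP and DsRed detection.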
Starred values were filed as active, the others as inactive; ? = inconclusive; / = no result shown. Unless noted, calls come from the whole dose curve; as a rule, active = well fitted curve in the direction sought with a large enough effect; inconclusive = small, poorly fitted or top-dose-only effect, or another doubt; inactive = no such curve, though single readings can be large; an effect the other way counts as inactive or inconclusive.

SMILES	Epigenetic derep	TRHR enhancer	TRHR ag	CBFb RUNX1 block	MBNL1 CUG block	IL-2 act
O=C(NCC1CCCO1)c1ccc(NC(=O)c2cc(F)c(F)cc2Cl)cc1 (stereo unspecified)	/	33*	1	/	-10%	1
Cc1cc(NC(=O)CCCn2c(C)c3cnn(-c4ccccc4)c(=O)c3c2C)ccc1Br	-6%	17	-1	/	/	/
c1ccc2[nH]c(SCc3cn4cccnc4n3)nc2c1	1%	34*	0	2%	10%	2
CCCCN(CC)C(=O)Cn1cc2c(n1)-c1c(oc(C(=O)N3CCCC3)c1C)CC2	-2%	-5	0	/	/	/
CC(=O)c1ccc(S(=O)(=O)N2CCN(c3nc(-c4cccnc4)nc4ccccc34)CC2)cc1	/	35*	1	/	/	-1
CCN(CC)c1ccc(/C=C2/C(=O)c3ccc(C(=O)O)cc3C2=O)cc1	2%	41*	188*	?	/	?
COc1cc(/C=C2/SC(=S)N(CC(=O)Nc3cccnc3)C2=O)cc(OC)c1OC	-1%	-2	1	-15%	3%	123*
Cc1cccc(S(=O)(=O)NC2CCN(C#N)C2)c1 (stereo unspecified)	/	3	2	/	/	/
CC(=O)c1cccc(Nc2nn(-c3ccc(OC(F)(F)F)cc3)nc2C(C)=O)c1	3%	4	3	/	/	/
CCN(CC)c1ccc2cc(-c3nnc(Nc4ccc(C)cc4)s3)c(=O)oc2c1	0.1µM*	-17	159*	/	/	/
O=C(NNC(=S)NC(=O)c1ccccc1[N+](=O)[O-])c1ccccc1O	0%	1	2	?	-2%	2
O=C(NCCN1CCOCC1)C(=O)NCC1CCCO1 (stereo unspecified)	4%	34*	0	-16%	?	0
COc1cc(/C=C(\C#N)c2nn(CCO)c(N)c2C#N)cc(OC)c1OC	-1%	33*	0	1%	9%	2
O=C1CC(c2nc3ccccc3[nH]2)CN1c1cccc(Cl)c1 (stereo unspecified)	-1%	1	0	/	/	/
Cc1cccnc1NCc1ccc(O)c2ncccc12	6.3µM*	11	-1	-17%	26%	-3
CCOC(=O)c1c(/N=C/N(C)C)sc(/C=N/Nc2ccccc2)c1-c1ccc(Cl)cc1	11µM*	5	0	14%	/	2
CCNC(=O)NC(=O)CN(C)c1ccccc1	3%	34*	0	4%	-3%	-2
CCSC1=NSC2=NC(=O)/C(=C\c3coc4ccccc4c3=O)C(=N)N12	2%	52*	179*	-18%	/	0
Cc1ccc(C)c(-c2nc(Cn3c(=O)cc(-c4ccccc4)c4c(C)nn(C)c43)c(C)o2)c1	1%	3	32*	/	/	/
N#CCc1nc2ccc(S(=O)(=O)N3CCOCC3)cc2s1	5%	2	35*	-12%	9%	0
C(=N\NC1=Nc2cccc3cccc1c23)/c1cccnc1	4%	3	1	?	?	0
COc1cccc(NC(=O)CSc2nc(=O)n(Cc3ccccn3)c3c2CCC3)c1	1%	14	0	/	/	/
Fc1ccccc1OCCn1c(=S)[nH]c2ccccc21	/	37*	0	/	12%	1
COc1ccc(NS(=O)(=O)c2cc([N+](=O)[O-])ccc2N/N=C\c2c(C)[nH]c3ccccc23)cc1	10µM*	-5	12	-5%	6%	4
NC(=O)c1c(NC(=O)c2ccccc2Cl)sc2c1CCC2	/	36*	0	/	2%	0
SMILES	Epigenetic derep	TRHR enhancer	TRHR ag	CBFb RUNX1 block	MBNL1 CUG block	IL-2 act
Clc1ccc(C2=Nn3c(nnc3-c3n[nH]c4c3CCC4)SC2)cc1Cl	0%	35*	0	-13%	2%	-1
CCOC(=O)c1ccc(-n2c(CN3CCN(CCO)CC3)nc3ccc([N+](=O)[O-])cc3c2=O)cc1	5%	37*	0	-6%	?	-1
COc1ccc(CNC(=O)c2ccc(CS(=O)Cc3ccccc3Cl)o2)cc1 (stereo unspecified)	3%	2	0	/	/	/
CCCCCC(=O)C(=O)c1ccc(O)cc1O	0%	34*	-1	6%	1%	-1
Cc1nc2scc(-c3cccs3)c2c(=O)[nH]1	-1%	-1	0	0%	6%	-1
CCc1ccc(C(C(=O)NCCOC)N(C(=O)Cn2nnc3ccccc32)c2cccnc2)cc1 (stereo unspecified)	0%	3	0	4%	-10%	0
COc1ccc(Nc2nc(N)c([N+](=O)[O-])c(N3CCCC3)n2)cc1	/	3	0	/	4%	-3
Cc1ccc(CCNC(=O)CN(C)S(=O)(=O)c2ccc3c(c2)c(=O)n(C)c(=O)n3C)cc1	-2%	40*	0	-1%	12%	1
Cc1ccc2oc(C(=O)Nc3sc4c(c3C(=O)NCc3ccccc3)CCCC4)cc(=O)c2c1	-2%	-1	0	/	/	/
O=C(CN(C(=O)CCC(=O)Nc1ccccn1)c1ccc(F)cc1)NCc1ccco1	/	-10	-2	/	-5%	1
COc1ccccc1C(=O)NNC1=C(C(=O)C(F)(F)F)CCC1	-1%	1	1	-6%	9%	2
CN1CCc2c(sc3c2C(=O)NC(c2ccc(OC(=O)c4ccccc4)cc2)N3)C1 (stereo unspecified)	2%	-4	22	/	/	/
Cc1ccc(-c2nc(S(=O)(=O)c3ccc(C)cc3)c(SCC(=O)c3ccccc3)o2)cc1	-1%	-10	1	/	/	/
Nc1cccc(CP(=O)(c2ccccc2)c2ccccc2)c1	/	31*	0	/	/	-1
O=S(=O)([O-])CCC[n+]1c(/C=C\Nc2ccccc2)oc2ccc(-c3ccccc3)cc21	?	27	118*	-15%	18%	/
CCOC(=O)c1cnc(-n2nc(C)cc2C)nc1Nc1ccc2c(c1)OCO2	-4%	33*	-1	5%	-6%	/
CC(C)c1cc(C(=O)N2CCCC(CCC(=O)N3CCN(c4ccccn4)CC3)C2)no1 (stereo unspecified)	0%	9	0	9%	-7%	-1
Cc1oc(-c2ccc(Cl)cc2)nc1Cn1c(=O)cc(C)c2c(C)nn(-c3ccccc3)c21	1%	5	0	/	/	/
COC(=O)c1c(NC(=O)CC2Nc3ccccc3NC2=O)sc(C)c1C (stereo unspecified)	-1%	/	/	1%	-2%	185*
O=C(CN1C(=O)c2ccccc2C1=O)NC1CCCCCC1	/	33*	0	/	11%	1
CCOC(=O)c1ccc2c(c1)N(CC(=O)N1CCCC1)C(=O)C(C)(C)O2	0%	36*	0	-4%	-4%	-2
